From PubChem BioAssay (Tox21)
Values joined by “and” are separate entries in the source; they are usually repeats but may differ in a detail not shown here. Equal values may be shown once. Inconclusive results are not listed. Active and inactive are the calls of the source. Unless noted, calls come from the whole dose curve; as a rule, active = well fitted curve in the direction sought with a large enough effect in the repeat runs; inconclusive = weak or mixed curves; inactive = no such curve, though single readings can be large; an effect the other way counts as inactive or inconclusive.

Experiments:
[1] = Caspase-3/7 induction in CHO-K1 cells by small molecules, qHTS cell viability counter screen (AID 1346979); note: nearly all actives have a fitted effect of over 35% in size; note: potency is the fitted concentration of half-maximal effect
Procedure, shortened: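 Wild-type CHO-K1 cells were seeded at 1,500 per well, rested 5hr at 37 C, then exposed to compounds in DMSO. After 16hr, CellTiter-Fluor reagent was added and fluorescence read 1hr later as the viability measure.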

[2] = Caspase-3/7 induction in CHO-K1 cells by small molecules, qHTS assay (AID 1346980); note: nearly all actives have a fitted effect of over 15% in size
Procedure, shortened: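 Luminescent Caspase-Glo 3/7 read (30min, room temperature) quantified apoptosis induction. Cells were wild-type CHO-K1, treated with compound for 17hr at 37 C and 5% CO2.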

[3] = Caspase-3/7 induction in HepG2 cells by small molecules, qHTS cell viability counter screen (AID 1346981); note: nearly all actives have a fitted effect of over 30% in size; note: potency is the fitted concentration of half-maximal effect
Procedure, shortened: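 Viability determined by CellTiter-Fluor fluorescence in HepG2 wells also used for the luminescent Caspase-Glo 3/7 read. Compounds were present for 16 hr at 37 C, 5% CO2 before reagent addition.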

[4] = target: Nuclear receptor subfamily 1 group I member 2 (Homo sapiens) (UniProt O75469); assay: Human pregnane X receptor (PXR) small molecule agonists, qHTS assay (AID 1346982); note: nearly all actives have a fitted effect of over 35% in size; note: potency is the fitted concentration of half-maximal effect
Procedure, shortened: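 Compound-induced hPXR transactivation of a CYP3A4 luciferase reporter was scored in HepG2 PXR-Luc cells over 24 hr at 37 C, 5% CO2, by luminescence.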

[5] = target: Nuclear receptor subfamily 1 group I member 2 (Rattus norvegicus) (UniProt Q9R1A7); assay: Rat pregnane X receptor (rPXR) activation by small molecules, qHTS assay (AID 1346983); conditions: rPXR luciferase reporter cells, One-Glo luminescence, 24 h; max activation: stronger effect = higher value; note: nearly all actives have a fitted effect of over 20% in size
Procedure, shortened: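 Luminescent readout (One-Glo luciferase, 30 min room temperature) followed 24 hr compound treatment at 37 C of rPXR cells plated 2,000 per well and preincubated 5hr; qHTS format with compounds delivered in DMSO.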

[6] = target: Nuclear receptor subfamily 1 group I member 2 (Homo sapiens) (UniProt O75469); assay: CYP3A4 induction through human pregnane X receptor (PXR) by small molecules, qHTS assay (AID 1346984); note: nearly all actives have a fitted effect of over 40% in size
Procedure, shortened: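 Readings come from a luciferase reporter: DPX-2 cells, which are HepG2 cotransfected with PXR and a CYP3A4-promoter construct, were exposed to test compounds for 24 h at 37C before One-Glo detection.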

[7] = target: Nuclear receptor subfamily 1 group I member 2 (Homo sapiens) (UniProt O75469); assay: Human pregnane X receptor (PXR) activation by small molecules, qHTS assay (AID 1346985); note: nearly all actives have a fitted effect of over 40% in size
Procedure, shortened: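 DPX-2 cells (HepG2 co-transfected with a PXR response element and a CYP3A4-promoter luciferase construct) were seeded at 2,000 per well, rested 5 hr at 37C, then exposed to DMSO-dissolved compounds for 24 hr. Activation was read as luciferase luminescence.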

[8] = Caspase-3/7 induction in HepG2 cells by small molecules, qHTS assay (AID 1346978); note: nearly all actives have a fitted effect of over 15% in size
Procedure, shortened: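 Caspase-3/7 induction was measured by Caspase-Glo 3/7 luminescence (30 min, room temperature) after a 17 hr compound exposure of wild-type HepG2 cells seeded at 2,000 per well and pre-incubated 5 hr.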

[9] = target: Acetylcholinesterase (Homo sapiens) (UniProt P22303); assay: Acetylcholinesterase (AChE) small molecule antagonists: colormetric cell-based qHTS assay (AID 1347395; calls by dose curve; note: nearly all actives have a fitted effect of over 30% in size)
Procedure, shortened: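 SH-SY5Y cells, plated overnight at 37 C, were exposed to compounds for 30 min at 37 C and 5% CO2. Acetylthiocholine plus DTNB was then added, and thiocholine from endogenous AChE was quantified colorimetrically after 90 min at 37 C.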

[10] = target: Acetylcholinesterase (Homo sapiens) (UniProt P22303); assay: Acetylcholinesterase (AChE) small molecule antagonists: enzyme-based qHTS assay (AID 1347397; calls by dose curve; note: nearly all actives have a fitted effect of over 55% in size); conditions: Potency: AChE enzyme activity inhibition
Procedure, shortened: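 Absorbance-based detection of thiocholine with DTNB served as the read-out. Recombinant human AChE was exposed to compound for 30 min at RT before a 10 min RT incubation with acetylthiocholine.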
% is set by controls: 0 for no effect and ±100 for the full control effect.

Acetylcholinesterase (Homo sapiens), sequence (P22303 whole entry, looked up): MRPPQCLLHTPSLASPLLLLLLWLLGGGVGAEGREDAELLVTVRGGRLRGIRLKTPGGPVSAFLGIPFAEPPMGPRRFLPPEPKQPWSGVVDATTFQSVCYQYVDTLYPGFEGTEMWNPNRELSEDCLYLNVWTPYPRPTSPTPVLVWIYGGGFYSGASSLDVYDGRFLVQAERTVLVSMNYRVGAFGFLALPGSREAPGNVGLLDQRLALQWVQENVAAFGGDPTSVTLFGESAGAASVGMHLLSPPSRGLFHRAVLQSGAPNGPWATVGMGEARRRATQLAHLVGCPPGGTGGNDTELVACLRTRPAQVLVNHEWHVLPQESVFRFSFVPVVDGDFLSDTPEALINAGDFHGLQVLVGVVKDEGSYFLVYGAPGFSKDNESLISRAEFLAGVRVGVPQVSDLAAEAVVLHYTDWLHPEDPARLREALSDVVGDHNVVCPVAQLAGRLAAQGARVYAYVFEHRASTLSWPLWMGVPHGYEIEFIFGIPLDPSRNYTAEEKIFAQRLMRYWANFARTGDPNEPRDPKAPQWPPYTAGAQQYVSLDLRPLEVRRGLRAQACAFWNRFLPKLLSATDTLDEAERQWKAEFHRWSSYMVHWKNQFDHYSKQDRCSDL
Nuclear receptor subfamily 1 group I member 2 (Homo sapiens), sequence (O75469 whole entry, looked up): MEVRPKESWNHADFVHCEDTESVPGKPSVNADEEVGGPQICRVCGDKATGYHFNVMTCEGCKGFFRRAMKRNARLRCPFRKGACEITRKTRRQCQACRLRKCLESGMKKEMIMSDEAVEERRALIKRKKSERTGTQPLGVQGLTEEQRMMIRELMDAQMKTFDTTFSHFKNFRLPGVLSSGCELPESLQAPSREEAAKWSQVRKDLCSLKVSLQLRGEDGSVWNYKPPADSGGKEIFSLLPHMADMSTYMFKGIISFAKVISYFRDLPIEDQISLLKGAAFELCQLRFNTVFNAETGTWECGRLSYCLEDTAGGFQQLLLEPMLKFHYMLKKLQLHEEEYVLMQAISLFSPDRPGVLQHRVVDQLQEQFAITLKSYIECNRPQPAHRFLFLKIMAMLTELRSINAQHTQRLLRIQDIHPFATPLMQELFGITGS
Nuclear receptor subfamily 1 group I member 2 (Rattus norvegicus), sequence (Q9R1A7 whole entry, looked up): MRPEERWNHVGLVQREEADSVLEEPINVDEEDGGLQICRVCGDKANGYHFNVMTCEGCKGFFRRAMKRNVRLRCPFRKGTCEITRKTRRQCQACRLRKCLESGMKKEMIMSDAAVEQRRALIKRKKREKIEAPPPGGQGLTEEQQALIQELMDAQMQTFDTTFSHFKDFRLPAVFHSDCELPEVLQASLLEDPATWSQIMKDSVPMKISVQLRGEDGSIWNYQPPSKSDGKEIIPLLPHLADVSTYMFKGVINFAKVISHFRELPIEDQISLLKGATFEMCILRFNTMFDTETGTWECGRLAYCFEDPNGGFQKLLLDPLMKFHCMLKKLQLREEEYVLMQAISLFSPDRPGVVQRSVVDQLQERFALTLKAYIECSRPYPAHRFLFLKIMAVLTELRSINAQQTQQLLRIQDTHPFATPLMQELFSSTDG

CCCCCCCCCCCCCCCC[N+](C)(C)C
inactive: Potency [2] | Potency [4] | max activation [5] -8.83% | Potency [6] | Potency [7]
active: Potency [1] 26.3 µM and 48.6 µM and 29.8 µM | Potency [3] 68.6 µM

ClC1=C(Cl)C2(Cl)C3C(Cl)C=CC3C1(Cl)C2(Cl)Cl (stereo unspecified)
inactive: Potency [8] | Potency [3] | Potency [9] | Potency [10]

CC(=O)/C=C/c1ccc2c(c1)OCO2
inactive: Potency [8] | Potency [2] | Potency [10]
active: Potency [4] 61.4 µM

CC(C)C(=O)Cl
inactive: Potency [1] | Potency [2] | Potency [3] | Potency [4] | Potency [9] | Potency [10]
